The values below come from PubChem BioAssay (NCI).

Some test systems named below: HCT-15 colon; HT29 colon; SNB-75 CNS; SNB-19 CNS; U251 CNS; PC-3 prostate; SK-MEL-5 melanoma; UACC-62 melanoma; LOX IMVI melanoma; SK-MEL-28 melanoma; SK-MEL-2 melanoma; EKVX NSCLC; SN12C renal; TK-10 renal; ACHN renal; CAKI-1 renal; CCRF-CEM leukemia; MOLT-4 leukemia; UO-31 renal; A498 renal.
Common to all, as to test: NCI-60 one-dose screen, 48 h (100 = growth as untreated, 0 = no growth, -100 = all killed)
What all share (details): 10 µM unless noted

About 83,000 compounds went through this panel and 20% of them were active in at least one assay; those are over-represented in the sample as a whole.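 Results are percent growth after 48 hours of single-concentration exposure. 100 means growth as in untreated cells, lower positive values show inhibition; negative values down to -100 show cell death.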 Unmarked numbers belong to inactive results. Activity calls are given as the source filed them. How the source made its calls: active means growth percent below 10; inactive means the rest.

For `Cc1ccc(/C=C(/C#N)n2nnc3cccc(F)c32)cc1`, the growth in the experiment with HCT-15 colon is 5.46% (active); with HT29 colon, 9.94% (active); with SNB-75 CNS, -35.7% (active); with SNB-19 CNS, 16.2%; in the experiment with U251 CNS, 13.9%; with PC-3 prostate, 20.8%. Also, the growth in the experiment on SK-MEL-5 melanoma is -55.2% (active); with UACC-62 melanoma, 13.2%; in the experiment with LOX IMVI melanoma, -14.7% (active); in the experiment on SK-MEL-28 melanoma, 52.4%; in the experiment on SK-MEL-2 melanoma it was 14.6%; in the experiment on EKVX NSCLC, 37.6%. The growth is 12.7% in the experiment with SN12C renal; 25.5% in the experiment on TK-10 renal; 18.5% with ACHN renal; 20.1% with CAKI-1 renal; 4.82% (active) in the experiment with CCRF-CEM leukemia; 5.52% (active) in the experiment on MOLT-4 leukemia.

Take `NCCCCCCNc1cc(-c2cccc(OC(F)(F)F)c2)nc2ccc(N3CCCC3)cc12`: the growth in the experiment with HCT-15 colon is -54.2% (active); in the experiment with HT29 colon, -2.69% (active); in the experiment on SNB-75 CNS, -32.4% (active); in the experiment with SNB-19 CNS it was 16.5%; in the experiment with U251 CNS, -59% (active); with PC-3 prostate, -5.66% (active). Moreover, the growth with SK-MEL-5 melanoma was -98.4% (active); with UACC-62 melanoma, -56.9% (active); in the experiment with LOX IMVI melanoma, -93.6% (active); with SK-MEL-28 melanoma, -83.4% (active); in the experiment with SK-MEL-2 melanoma, -63.6% (active); in the experiment on EKVX NSCLC it was 65.4%. Besides, the growth in the experiment with SN12C renal was -20.1% (active); with TK-10 renal it was -44.4% (active); in the experiment on ACHN renal it was -16.6% (active); in the experiment on CAKI-1 renal it was -45.9% (active); in the experiment with CCRF-CEM leukemia, -32.2% (active); with MOLT-4 leukemia it was -20.7% (active).

`COc1ccc(Cc2cnc(NC(=O)c3ccc4c(c3)OCCO4)s2)cc1`: the growth in the experiment on HCT-15 colon was 7.26% (active); with HT29 colon, 2.59% (active); with SNB-75 CNS it was 17.9%; in the experiment with SNB-19 CNS, 37.7%; with U251 CNS it was 12.3%; with PC-3 prostate, 23.4%. Besides, the growth is -39.3% (active) with SK-MEL-5 melanoma; 48.1% in the experiment on UACC-62 melanoma; 29.3% with LOX IMVI melanoma; 68.6% in the experiment on SK-MEL-28 melanoma; 39.3% with SK-MEL-2 melanoma; 37.7% in the experiment on EKVX NSCLC. The growth in the experiment on SN12C renal was 30.7%; with UO-31 renal, 54.8%; in the experiment on CAKI-1 renal, 27.8%; with CCRF-CEM leukemia, 13.5%; with MOLT-4 leukemia, 11.6%.

As for `O=Cc1ccc(-c2cn3ccnc3c(-c3ccc4ncn(Cc5ccccc5)c4c3)n2)cc1`, the growth was 50.9% in the experiment with HCT-15 colon; 82.5% in the experiment on HT29 colon; 78.6% with SNB-75 CNS; 85.6% in the experiment with SNB-19 CNS; 68% in the experiment with U251 CNS; 81% in the experiment with PC-3 prostate. Besides, the growth with SK-MEL-5 melanoma was 43.5%; in the experiment on UACC-62 melanoma, 62.9%; with LOX IMVI melanoma, 53.1%; with SK-MEL-28 melanoma, 92.5%; in the experiment on SK-MEL-2 melanoma, 72.2%; in the experiment on EKVX NSCLC, 79.1%. The growth was 79.3% in the experiment with SN12C renal; 99.3% with TK-10 renal; 88.4% with ACHN renal; 63.4% in the experiment with CAKI-1 renal; 88.8% in the experiment with A498 renal; 22.1% with CCRF-CEM leukemia. In addition, the growth in the experiment with MOLT-4 leukemia is 41.3%.

In the case of `COc1cc(-c2n/c(=C\c3c(O)[nH]c4ccc(Cl)cc34)cc3c2=Nc2ccccc2-3)ccc1F`, the growth was 46.4% in the experiment on HCT-15 colon; -10.3% (active) with HT29 colon; -39.5% (active) in the experiment with SNB-75 CNS; 2.79% (active) with SNB-19 CNS; -88.3% (active) in the experiment with U251 CNS; -8.04% (active) with PC-3 prostate. The growth in the experiment on SK-MEL-5 melanoma was 27.6%; in the experiment with UACC-62 melanoma, 46.5%; with LOX IMVI melanoma it was 0.0846% (active); in the experiment on SK-MEL-28 melanoma, 1.48% (active); in the experiment on SK-MEL-2 melanoma, 67.8%; with EKVX NSCLC, 51.6%. Besides, the growth with SN12C renal was 3.41% (active); with TK-10 renal, 1.18% (active); in the experiment with ACHN renal, -41.8% (active); in the experiment with CAKI-1 renal, 62.9%; in the experiment on A498 renal, 96.2%.

With `O=[N+]([O-])c1ccc(N=Nc2cc(S(=O)(=O)O)c3cccc(S(=O)(=O)O)c3c2O)cc1`, the growth was 118% in the experiment with HCT-15 colon; 111% in the experiment on HT29 colon; 104% in the experiment with SNB-75 CNS; 112% in the experiment on SNB-19 CNS; 104% in the experiment on U251 CNS; 98.5% in the experiment on PC-3 prostate. Besides, the growth in the experiment with SK-MEL-5 melanoma is 104%; in the experiment on UACC-62 melanoma, 108%; in the experiment with LOX IMVI melanoma it was 106%; in the experiment on SK-MEL-28 melanoma, 117%; in the experiment on EKVX NSCLC, 82.7%; in the experiment with SN12C renal it was 104%. Moreover, the growth in the experiment with UO-31 renal was 66.1%; in the experiment with TK-10 renal, 127%; in the experiment on ACHN renal it was 107%; with CAKI-1 renal, 57.4%; with A498 renal it was 124%; with CCRF-CEM leukemia, 119%.

As for `Cn1ccc2c1CC1CN(Cc3ccco3)C(=O)C1C2C(=O)O` (stereo unspecified), the growth with HCT-15 colon is 95.8%; with HT29 colon it was 101%; in the experiment with SNB-75 CNS, 74.3%; with SNB-19 CNS it was 98%; in the experiment on U251 CNS, 97.3%; in the experiment on PC-3 prostate it was 100%. Also, the growth in the experiment on SK-MEL-5 melanoma is 102%; with UACC-62 melanoma it was 95.5%; in the experiment on LOX IMVI melanoma, 94.6%; with SK-MEL-28 melanoma, 101%; with SK-MEL-2 melanoma it was 99.2%; in the experiment on EKVX NSCLC, 91.1%. The growth with SN12C renal was 97.2%; in the experiment with TK-10 renal it was 102%; with ACHN renal it was 105%; with CAKI-1 renal, 94.1%; in the experiment on CCRF-CEM leukemia it was 105%; in the experiment with MOLT-4 leukemia it was 103%.

With `COc1cc(CC(=O)c2ccc(O)c(OC)c2)ccc1O`, the growth is 110% in the experiment with HCT-15 colon; 94.3% in the experiment with HT29 colon; 96.8% in the experiment with SNB-75 CNS; 98.2% in the experiment with SNB-19 CNS; 92.5% in the experiment with U251 CNS; 83.1% in the experiment with PC-3 prostate. The growth in the experiment with SK-MEL-5 melanoma is 101%; in the experiment on UACC-62 melanoma it was 94.8%; with LOX IMVI melanoma, 96.7%; in the experiment with SK-MEL-28 melanoma, 97.2%; in the experiment on SK-MEL-2 melanoma, 106%; in the experiment on EKVX NSCLC it was 111%. For the same molecule, the growth was 94.2% in the experiment with SN12C renal; 87.5% with UO-31 renal; 102% in the experiment with ACHN renal; 98.8% in the experiment on CAKI-1 renal; 94.2% in the experiment on CCRF-CEM leukemia; 80% in the experiment on MOLT-4 leukemia.

As to `Cc1ccc(NC(C(=O)c2ccccc2)c2ccccc2)cc1` (stereo unspecified), the growth in the experiment on HCT-15 colon is 86.4%; in the experiment on HT29 colon, 46.9%; in the experiment with SNB-75 CNS it was 66.3%; with SNB-19 CNS, 47.9%; with U251 CNS, 29.7%; with PC-3 prostate, 37.6%. Moreover, the growth was 22.1% with SK-MEL-5 melanoma; 39.1% in the experiment with UACC-62 melanoma; 50.5% in the experiment with LOX IMVI melanoma; 52.8% in the experiment on SK-MEL-28 melanoma; 36.1% in the experiment on SK-MEL-2 melanoma; 20.5% in the experiment with EKVX NSCLC. Further, the growth with SN12C renal was 50.1%; in the experiment with TK-10 renal it was 74.6%; in the experiment on ACHN renal, 85%; in the experiment on CAKI-1 renal it was 66.7%; in the experiment with CCRF-CEM leukemia it was 65.2%; with MOLT-4 leukemia it was 74.6%.
